Reference: PubChem BioAssay
Activity calls are given as the source filed them. Unless noted, how the calls were made is not given here.

Assays:
[1] = target: Alpha-bungarotoxin (Bungarus multicinctus) (UniProt P60615); assay: compounds binding labelled alpha-BTX control protein – biochemical, small-molecule microarray, Alexa647 label, 635/667 nm fluorescence, artefact control for SMM control protein annotation, profiling panel (AID 1117); settings: alpha-BTX-A647 binding fluorescence, higher = more signal
Chain of Alpha-bungarotoxin (Bungarus multicinctus) (P60615 whole entry, looked up, the tested form may be a part): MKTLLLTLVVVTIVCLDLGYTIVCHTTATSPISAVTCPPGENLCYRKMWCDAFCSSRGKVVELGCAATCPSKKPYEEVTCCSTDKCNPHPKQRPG

[2] = system: XIP peptide (Xip251-270) binding; assay: XIP fragment 251-270 binding compounds – biochemical, small-molecule microarray, fluorescence 635/667 nm, 0.1 µg/mL protein, primary screen (AID 1182); settings: fluorescent protein binding, 635 nm, higher = more signal, called active from +8 up or from −8 down
[3] = system: XIP peptide (Xip251-270); assay: compounds binding XIP fragment 251-270 – biochemical, small-molecule microarray, fluorescence 635/667 nm, 0.5 µg/mL protein, primary screen (AID 1183); settings: fluorescence 635 nm, higher = more signal
[4] = blood-stage malaria parasite viability loss – strain 3D7, DAPI fluorescence, 100 nL, primary screen (AID 1184);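 further: parasites grown inside human red blood cells in medium with human serum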; settings: P. falciparum 3D7 growth, 3 d, higher = more signal
[5] = target: Homeobox protein Hox-A13 (Mus musculus) (UniProt Q62424); assay: disruptors of Hoxa13 oligonucleotide interaction – biochemical, fluorescence polarization, labeled oligonucleotide, primary screen (AID 1185); settings: Hoxa13:DNA binding, 15 min, higher = more signal, called active from +8 up or from −8 down
Chain of Homeobox protein Hox-A13 (Mus musculus) (Q62424 whole entry, looked up): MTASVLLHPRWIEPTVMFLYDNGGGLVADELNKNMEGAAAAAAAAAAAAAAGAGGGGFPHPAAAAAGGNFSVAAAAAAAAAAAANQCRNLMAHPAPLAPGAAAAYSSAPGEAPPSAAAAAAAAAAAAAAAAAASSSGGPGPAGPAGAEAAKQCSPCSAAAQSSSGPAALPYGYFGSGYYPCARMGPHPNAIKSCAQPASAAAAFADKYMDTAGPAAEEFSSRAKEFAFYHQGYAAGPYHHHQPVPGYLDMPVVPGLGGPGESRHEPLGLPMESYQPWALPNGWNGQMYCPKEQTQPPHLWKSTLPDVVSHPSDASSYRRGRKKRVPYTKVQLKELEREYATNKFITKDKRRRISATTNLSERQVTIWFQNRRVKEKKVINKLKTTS

[6] = blockers of DNA damage checkpoint Chk1 activation – imaging, HeLa, hydroxyurea, phospho-Chk1 antibody, percent positive cells, primary screen (AID 1186); settings: hydroxyurea-induced phospho-Chk1 immunofluorescence imaging, higher = more signal
[7] = blockers of DNA damage checkpoint Chk1 activation – imaging, HeLa, hydroxyurea, phospho-Chk1 nuclear intensity, primary screen (AID 1187); settings: hydroxyurea-induced phospho-Chk1 immunofluorescence imaging, higher = more signal
[8] = Pseudomonas biofilm growth suppression – PAO1 strain, BacTiter-Glo luminescence, LB-PBS, primary screen (AID 1144); settings: P. aeruginosa PAO1 biofilm, 12 h, higher = more signal
[9] = inhibition of PAO1 biofilm formation – strain PAO1, LB-PBS medium, absorbance 600 nm, primary screen (AID 1176); settings: P. aeruginosa PAO1 growth/biofilm, A600, 12 h; higher = more signal

SMILES | composite z-score [1] | composite z-score [2] | composite z-score [3] | z-score [4] | z-score [5] | z-score [6] | z-score [7] | z-score [8] | z-score [9]
O=C(NO)[C@]1(Cc2ccccc2)N=C(c2ccc(OCCCO)cc2)O[C@@H]1c1ccccc1 | 2.41 | -0.592 (inactive) | -1.32 | -1.26 | -5.15 (inactive) | -0.593 (inactive) | -0.0319 (inactive) | – | –
C=CCC(OC(C)=O)[C@@H]1[C@@H](N(Cc2cccc3ccccc23)C(=O)Cc2ccc(OC)cc2)c2cc(OCCCO)ccc2N1C(=O)Cc1ccc(OC)cc1 (some centres not stated) | 0.476 | -0.203 (inactive) | -0.665 | -2.1 | -2.18 (inactive) | 0.162 (inactive) | 0.268 (inactive) | – | –
O=C(N1CCCCC1)[C@@]1(Cc2ccccc2)N=C(c2ccc(OCCCO)cc2)O[C@H]1c1ccccc1 | 3.12 | 0.764 (inactive) | 0.66 | -2.18 | -3.68 (inactive) | -1.29 (inactive) | -1.55 (inactive) | – | –
CC(C)[Si](C#C[Si](C(C)C)(C(C)C)C(C)C)(O[C@H](C)c1cn([C@H](C)c2ccccc2)nn1)C(C)C | 0.833 | -0.608 (inactive) | 0.193 | -0.628 | -0.0303 (inactive) | -0.0899 (inactive) | 0.346 (inactive) | – | –
CC(C)NC(=O)[C@@H]1c2ccccc2C(=O)N(Cc2cc(F)cc(C(F)(F)F)c2)[C@H]1c1ccc(CO)cc1 | -0.948 | 0.873 (inactive) | -1.01 | -0.327 | -2.19 (inactive) | -0.121 (inactive) | 0.0894 (inactive) | – | –
C=C1C=C(Br)C2(OCCCO2)[C@H]2OC12 (some centres not stated) | – | -0.584 (inactive) | -0.135 | 1.19 | -1.06 (inactive) | – | – | -0.109 (inactive) | -0.233 (inactive)
COC(=O)[C@@]1(CCC(=O)OC(C)(C)C)COC(c2ccc(OCCCO)cc2)=N1 | -0.741 | -0.191 (inactive) | -1.66 | -0.478 | -2.57 (inactive) | -0.14 (inactive) | 0.264 (inactive) | – | –
[N-]=[N+]=NCc1ccccc1C[C@@]1(C(=O)NCc2ccccc2)N=C(c2ccc(OCCCO)cc2)O[C@@H]1c1ccccc1 | 0.732 | 0.746 (inactive) | -0.409 | -2.15 | 0.77 (inactive) | -1.01 (inactive) | -1.39 (inactive) | – | –
C=CCOC(=O)[C@H]1[C@@H]2C(=O)O[C@@H](c3ccccc3)[C@@H](c3ccccc3)N2[C@@H](c2ccc(OCCOC(=O)[C@H]3C[C@H]4C(=O)N5CCC[C@H]5C(=O)N4[C@H]3c3cccc(OCCO)c3)cc2)[C@]12C(=O)Nc1ccccc12 | 1.64 | 1.33 (inactive) | 0.809 | -1.9 | 1.42 (inactive) | 0.217 (inactive) | 0.5 (inactive) | – | –
COc1ccc(CCNC(=O)[C@@]2(Sc3ccc(C)cc3)CC(=O)N(Cc3ccccc3)[C@@H]2c2ccc(CO)cc2I)cc1 | 0.672 | -0.281 (inactive) | -0.0462 | -1.01 | -1.1 (inactive) | 0.0564 (inactive) | 0.672 (inactive) | – | –
C=CCNC(=O)[C@H]1[C@@H]2C(=O)O[C@@H](c3ccccc3)[C@@H](c3ccccc3)N2[C@@H](c2ccccc2OCCO)[C@]12C(=O)N(C(=O)OCCOC)c1ccc(C#CCCO)cc12 | 0.581 | 0.58 (inactive) | 0.507 | -2.16 | -1.2 (inactive) | 0.051 (inactive) | -0.0745 (inactive) | – | –
COc1ccc([Si](C)(C)[C@H]2[C@H](CCO)O[C@@]3(C(=O)N(Cc4ccc(N5C(=O)c6cccc7cccc5c67)cc4)c4ccccc43)[C@@H]2C)cc1 | 1.05 | 0.529 (inactive) | 0.623 | -1.23 | -0.82 (inactive) | -1.48 (inactive) | -1.39 (inactive) | – | –
C=CCC(OC(C)=O)[C@@H]1[C@@H](N(Cc2cccc3ccccc23)C(=O)c2cccc3ccccc23)c2cc(OCCCO)ccc2N1C(=O)Cc1ccc(OC)cc1 (some centres not stated) | 0.549 | 0.936 (inactive) | -0.314 | -2.48 | -1.57 (inactive) | -0.0578 (inactive) | 0.507 (inactive) | – | –
CC(C)C(CO)N1C(=O)[C@@H]2[C@H]3C(=O)OCC=C[C@H]3OC23C=CCN(Cc2ccccc2)C(=O)[C@@H]13 (some centres not stated) | -1.44 | -0.433 (inactive) | -1.18 | -0.383 | -2.93 (inactive) | -0.228 (inactive) | -0.647 (inactive) | – | –
Cc1ccc(N2C(=O)c3ccccc3[C@](C)(C(=O)NC3CC3)[C@@H]2c2ccc(CO)cc2)nc1 | 0.413 | -0.485 (inactive) | -0.777 | 0.202 | -1.18 (inactive) | -0.0797 (inactive) | 0.24 (inactive) | – | –
C[N+](C)(C)CCCC[C@@H]1NC(=O)[C@H]2C[C@@H](C(=O)NCCCCCN)[C@@H](c3cccc(OCCO)c3)N2C1=O | 2.15 | 0.713 (inactive) | 0.608 | -1.09 | -2.19 (inactive) | 0.287 (inactive) | 0.7 (inactive) | – | –
C=C(COC)C(=O)CC[C@@H](OC(=O)c1ccccc1-c1ccccc1C(=O)O)c1cccc(OCCO)c1 | 1.02 | 0.43 (inactive) | -0.29 | -1.24 | -4.82 (inactive) | 0.273 (inactive) | -0.307 (inactive) | – | –
COc1c(C)cc(-c2cc3c(c(CCc4ccccc4)n2)[Si](C(C)C)(C(C)C)OC3)cc1C | -0.382 | 0.461 (inactive) | -0.436 | -0.633 | -0.207 (inactive) | -0.666 (inactive) | -0.461 (inactive) | – | –
COc1ccc([Si](C)(C)[C@@H]2[C@@H](CC(=O)N3CCC[C@H]3CO)O[C@]3(C(=O)N(Cc4ccc(I)cc4)c4ccccc43)[C@H]2C)cc1 | 1.31 | 0.564 (inactive) | 0.534 | -2.17 | -2.86 (inactive) | -0.703 (inactive) | -0.413 (inactive) | – | –
CC(C)C(CO)N1C(=O)[C@@H]2C3C(=O)OCCC/C=C\[C@H]3OC23C=CCN(C(C)C)C(=O)[C@@H]13 (some centres not stated) | -1.61 | 0.528 (inactive) | -0.501 | 0.0709 | -4.01 (inactive) | -1.29 (inactive) | -1.14 (inactive) | – | –
C[N+](C)(C)CCCC[C@@H]1NC(=O)[C@@H]2C[C@H](C(=O)NCCCCCNC(=O)CS)[C@H](c3ccc(O)cc3)N2C1=O | 1.12 | 0.609 (inactive) | 0.184 | -0.34 | -1.22 (inactive) | -0.536 (inactive) | -0.272 (inactive) | – | –
[N-]=[N+]=NCc1ccccc1C[C@@]1(C(=O)O)N=C(c2ccc(OCCCO)cc2)O[C@@H]1c1ccccc1 | 1.09 | 1.35 (inactive) | 0.687 | -0.455 | -5.05 (inactive) | 0.0912 (inactive) | 0.429 (inactive) | – | –
CC(=O)OC(C/C=C\B1OC(C)(C)C(C)(C)O1)c1ccccc1 (configuration not stated) | -0.236 | -0.65 (inactive) | -0.842 | -1.41 | -1.28 (inactive) | -0.873 (inactive) | -1.16 (inactive) | – | –
C=CCC(OC(C)=O)[C@@H]1[C@@H](N(Cc2ccc(-c3cccc(C(F)(F)F)c3)o2)C(=O)c2ccc(-c3ccccc3)cc2)c2cc(OCCCO)ccc2N1C(=O)Cc1ccc(OC)cc1 (some centres not stated) | 0.497 | 0.163 (inactive) | -0.653 | -0.809 | -0.497 (inactive) | -0.138 (inactive) | -0.0148 (inactive) | – | –
CCOC(=O)C[C@H]1[C@H](OC(=O)c2ccc(-c3ccccc3)cc2)[C@@H](NC(=O)c2ccccc2)c2cc(OCCCO)ccc2N1C(=O)c1ccccc1 | 1.09 | 0.358 (inactive) | -0.206 | -1.21 | -0.959 (inactive) | -1.04 (inactive) | -0.361 (inactive) | – | –
CN1C=C(C(=O)OCCS(C)(=O)=O)C(C(=O)OCCS(C)(=O)=O)=CC(CCCO)=CC1c1cccs1 (configuration not stated) | -0.515 | -0.64 (inactive) | -0.254 | -0.654 | -5.5 (inactive) | -0.084 (inactive) | -0.389 (inactive) | – | –
COC(=O)C(CC#Cc1ccc2c(c1)[C@]1(C(=O)N2)[C@H](C(=O)O)[C@H]2C(=O)O[C@H](c3ccccc3)[C@H](c3ccccc3)N2[C@@H]1c1ccc(OCCO)cc1)C(=O)OC | 3.51 | 1.68 (inactive) | 0.836 | -2.14 | -6.34 (inactive) | -0.192 (inactive) | 0.124 (inactive) | – | –
CC(C)C[C@@H]1NC(=O)[C@@]23C(=O)N[C@@H](Cc4ccccc4)C2[C@H](C)[C@@]2(C)O[C@H]2C3/C=C/CC/C=C/CNC(=O)[C@@H](C)NC1=O (some centres not stated) | -0.195 | -0.804 (inactive) | -0.0387 | -2.13 | -4.78 (inactive) | -0.0396 (inactive) | 0.292 (inactive) | – | –
CCCCCCC#C[Si](O[C@H](c1ccccc1)c1cn(Cc2ccccc2)nn1)(C(C)C)C(C)C | 0.172 | 0.663 (inactive) | -0.15 | -0.934 | 1.18 (inactive) | -0.766 (inactive) | -0.601 (inactive) | – | –
